A short description of experiment [1]: qHTS assay to identify small molecule agonists of the hypoxia (HIF-1) signaling pathway - cell viability counter screen (AID 1224844; calls by dose curve; further: nearly all actives have a fitted effect of over 50% in size). The method, boiled down:
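HRE-bla ME-180 cells, 2,000/well in 0.5% dialyzed FBS medium, treated 17 h at 37C with compounds. Viability read in the same wells as the bla reporter, by CellTiter-Glo luminescence after 30 min at room temperature.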
A general note: qHTS replaces the single test concentration by a dilution series.

Experiment [2] in a line: qHTS assay to identify small molecule agonists of H2AX (AID 1224845; active means well fitted activation curve with a large enough effect in the signal ratio in the repeat runs, not every such curve was filed as active; the % refers to the signal ratio). The method, boiled down:
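Phospho-H2AX Ser139 measured by HTRF (ex 320 nm; em 665 and 620 nm) after 24 hr antibody incubation. Compounds, 15 concentrations, 0.76% DMSO, were applied to CHO-K1 cells for 3hr at 37C before lysis.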

Experiment [3] can be described thus: qHTS assay to identify small molecule agonists of the hypoxia (HIF-1) signaling pathway (AID 1224846; active means well fitted activation curve with a large enough effect in the signal ratio in the repeat runs, not every such curve was filed as active; the % refers to the signal ratio). The method, boiled down: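 HRE-bla ME-180 beta-lactamase reporter cells in medium with 0.5% dialyzed FBS, pre-incubated 5 h then exposed to compounds 17 h at 37C, 5% CO2; reporter induction read with CCF4-AM FRET substrate.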
The nature of experiment [4]: qHTS assay to identify small molecule agonists of H2AX - cell viability counter screen (AID 1224847; calls by dose curve;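 further: wild-type CHO-K1 cells; top concentration of the series differs between compounds; nearly all actives have a fitted effect of over 30% in size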). The method, boiled down:
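For this counter screen, overnight-attached CHO-K1 cells received test compounds (15 concentrations, 0.76% DMSO final); 3 hr later at 37C, CellTiter-Glo reagent was added and luminescence recorded after 30 min at room temperature.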

Experiment [5] in a line: qHTS assay to identify small molecule agonists of the estrogen related receptor (ERR) signaling pathway from Tox21 library (AID 1224849; calls by dose curve; further: nearly all actives have a fitted effect of over 15% in size). The method, boiled down: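 ERR reporter cells (NTP line) pre-incubated 6 hours at 37 C, then exposed to compounds for 18 hours at 37 C. ONE-Glo luciferase luminescence was read after 30 minutes at room temperature.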
The nature of experiment [6]: qHTS RealTime-Glo MT Cell Viability Assay in HepG2 cells - 24 hour (AID 1224867). Further: nearly all actives have a fitted effect of over 50% in size. Further: potency means the concentration at half of the fitted maximal effect. Put shortly:
(§1)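 Cells + NanoLuc/prosubstrate dispensed (600 cells/well) → 5 h at 37 C/5% CO2 → compounds in DMSO transferred → 40 h incubation at 37 C, luminescence read at 0, 8, 16, 24, 32, 40 h.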

Experiment [7] in a line: qHTS RealTime-Glo MT Cell Viability Assay in HEK293 cells - 32 hour (AID 1224868). Further: nearly all actives have a fitted effect of over 50% in size. Further: potency means the concentration at half of the fitted maximal effect. The method, boiled down:
(§2)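 Tox21 10K qHTS, HEK293, 600 cells/well, RealTime-Glo reagent co-dispensed with cells; 5 h preincubation, compound by pintool, 37 C, luminescence at 0–40 h.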

Experiment [8] is described as follows: qHTS RealTime-Glo MT Cell Viability Assay in HepG2 cells - 40 hour (AID 1224870). Further: nearly all actives have a fitted effect of over 50% in size. Put shortly: (§3)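 Real-time viability: cells seeded at 600 per well together with NanoLuc and cell-permeant prosubstrate, compounds added after 5 h incubation. Luminescence tracked at 0, 8, 16, 24, 32 and 40 h of exposure.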
Experiment [9] in a line: A CellTox Green Cytotoxicity Assay to monitor cytotoxicity in HEK293 cells - 40 hour (AID 1224871). Further: nearly all actives have a fitted effect of over 45% in size. Put shortly:
(§4)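 HEK293 cells, 600/well, were preincubated 5 hours and then exposed to compounds at 37 C for up to 40 hours. A cell-impermeant cyanine dye staining dead-cell DNA was read by fluorescence at 0, 8, 16, 24, 32 and 40 h time points.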

The nature of experiment [10]: qHTS RealTime-Glo MT Cell Viability Assay in HEK293 cells - 16 hour (AID 1224872). The method, boiled down:
as §2

Experiment [11] can be described thus: qHTS RealTime-Glo MT Cell Viability Assay in HepG2 cells - 8 hour (AID 1224873). Further: nearly all actives have a fitted effect of over 55% in size. Further: potency means the concentration at half of the fitted maximal effect. The method, boiled down:
as §3

The nature of experiment [12]: qHTS RealTime-Glo MT Cell Viability Assay in HEK293 cells - 40 hour (AID 1224874). Further: nearly all actives have a fitted effect of over 50% in size. Further: potency means the concentration at half of the fitted maximal effect. The conditions noted are these: RealTime-Glo luminescence; max response: stronger effect = lower value. The method, boiled down:
(§5)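 600 cells/well were plated with the nonlytic NanoLuc/prosubstrate reagent, pre-incubated 5 h, then given 23 nL of compound in DMSO. Incubation at 37 C for 40 h, with luminescence from viable-cell-reduced substrate read repeatedly from 0 h.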

Experiment [13] can be described thus: A CellTox Green Cytotoxicity Assay to monitor cytotoxicity in HEK293 cells - 24 hour (AID 1224875). Further: series mostly up to about 77 µM; nearly all actives have a fitted effect of over 45% in size. The method, boiled down:
as §4

The nature of experiment [14]: A CellTox Green Cytotoxicity Assay to monitor cytotoxicity in HepG2 cells - 16 hour (AID 1224876). Further: nearly all actives have a fitted effect of over 45% in size. The method, boiled down: (§6)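 HepG2 cells, 600/well, preincubated 5 h with CellTox Green dye, then exposed to Tox21 compounds in DMSO at 37 C for up to 40 h. Dead-cell DNA fluorescence read at the indicated time point.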
The nature of experiment [15]: qHTS RealTime-Glo MT Cell Viability Assay in HepG2 cells - 32 hour (AID 1224877). Further: nearly all actives have a fitted effect of over 55% in size. Put shortly:
as §1

A short description of experiment [16]: A CellTox Green Cytotoxicity Assay to monitor cytotoxicity in HepG2 cells - 24 hour (AID 1224878). Further: nearly all actives have a fitted effect of over 45% in size. The method, boiled down:
as §6

Experiment [17] is described as follows: A CellTox Green Cytotoxicity Assay to monitor cytotoxicity in HepG2 cells - 40 hour (AID 1224879). Further: nearly all actives have a fitted effect of over 40% in size. Put shortly:
as §6

Experiment [18] in a line: qHTS RealTime-Glo MT Cell Viability Assay in HEK293 cells - 0 hour (AID 1224880). Put shortly:
as §5

Experiment [19] can be described thus: A CellTox Green Cytotoxicity Assay to monitor cytotoxicity in HEK293 cells - 0 hour (AID 1224869). Further: nearly all actives have a fitted effect of over 50% in size. Put shortly:
as §4

Experiment [20] has as its target Thyrotropin receptor (Homo sapiens) (UniProt P16473). Briefly: qHTS assay to identify small molecule agonists of the thyroid stimulating hormone receptor (TSHR) signaling pathway (AID 1224843; calls by dose curve; further: nearly all actives have a fitted effect of over 45% in size). The method, boiled down: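 HEK293 cells stably bearing the thyrotropin receptor were plated at 800 cells/well and challenged with compound (30 min, RT). Accumulated cAMP was quantified via cAMP-d2 competing for cryptate-tagged antibody.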

Structures are written as SMILES. Where “and” joins values, the source holds several entries; their conditions need not be identical. Equal values may be shown once. Results filed as inconclusive are left out. A structure can be active in one record and inactive in another. Calls of active or inactive are those of the source. Unless noted, the call rests on the fitted dose curve; in most records, active means well fitted curve in the direction sought with a large enough effect in the repeat runs; inconclusive means weak or mixed curves; inactive means no such curve, though single readings can be large; an effect the other way counts as inactive or inconclusive.
On the % scale 0 is the no-effect control and ±100 the full control effect.

Sequence of Thyrotropin receptor (Homo sapiens) (P16473 whole entry, looked up): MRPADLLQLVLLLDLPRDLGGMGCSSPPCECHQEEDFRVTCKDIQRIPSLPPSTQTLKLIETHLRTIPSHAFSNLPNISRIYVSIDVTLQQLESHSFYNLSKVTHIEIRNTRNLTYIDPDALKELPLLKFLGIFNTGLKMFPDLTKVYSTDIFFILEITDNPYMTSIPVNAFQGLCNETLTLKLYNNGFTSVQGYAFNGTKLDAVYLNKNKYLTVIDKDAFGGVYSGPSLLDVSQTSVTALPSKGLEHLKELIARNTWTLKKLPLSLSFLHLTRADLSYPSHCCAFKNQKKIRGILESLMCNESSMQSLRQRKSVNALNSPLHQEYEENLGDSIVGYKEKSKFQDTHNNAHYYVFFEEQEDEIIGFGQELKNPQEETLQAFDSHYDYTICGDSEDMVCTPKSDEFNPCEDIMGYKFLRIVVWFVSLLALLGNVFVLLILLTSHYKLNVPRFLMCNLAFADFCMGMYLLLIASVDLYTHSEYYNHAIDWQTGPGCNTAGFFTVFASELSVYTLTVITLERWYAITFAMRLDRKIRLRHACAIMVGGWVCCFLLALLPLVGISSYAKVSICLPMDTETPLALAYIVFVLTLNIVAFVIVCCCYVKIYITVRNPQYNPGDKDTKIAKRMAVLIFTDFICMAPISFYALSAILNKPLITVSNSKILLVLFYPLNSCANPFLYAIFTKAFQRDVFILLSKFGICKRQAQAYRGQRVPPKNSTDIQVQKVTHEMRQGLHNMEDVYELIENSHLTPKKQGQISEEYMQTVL

With `CC1(C)NC(=O)NC1=O`, the compound was classed as inactive in experiment [1], in experiment [2], in experiment [3], in experiment [4], in experiment [5] and in experiment [8]. The result in experiment [14], in experiment [15] and in experiment [18] was inactive. The Potency result in [6], in experiment [7], in experiment [9], in [10], in [11] and in experiment [13] was “inactive” in each case. Further, the Potency entry in experiment [16] and in [17] was “inactive” each time. Further, in [12], the max response is 4.62% (inactive) and 21.9% (inactive).
Consider `CNC(=S)N(C)C`, for which the compound was classed as inactive in [1], in experiment [2], in [3], in [4], in experiment [19] and in experiment [8]. Moreover, the result in experiment [14], in [15] and in experiment [18] was inactive. Besides, the Potency entry in experiment [6], in [9], in [10], in [11], in [13] and in experiment [16] was “inactive” throughout. In [17], the Potency entry is “inactive”. For the same compound, the Potency entry in experiment [7] was “inactive and 11.6 µM (active)”; in experiment [12] it was 11.6 µM (active). Also, in [12], the max response is 3.02% (inactive).
For the compound `CCCCCCCCCCCCCCCCO`, the outcome in [20], in [2], in experiment [3], in experiment [4], in experiment [8] and in experiment [14] was inactive. Also, the call in experiment [15] and in experiment [18] was inactive. Moreover, the Potency result in experiment [6], in experiment [9], in experiment [10], in [11], in experiment [13] and in experiment [16] was “inactive” each time. Further, the Potency result in experiment [17] is “inactive”. Besides, in experiment [12], the max response was -1.41% (inactive).
Regarding `O=C(O)Cn1c(=O)n(Cc2ccc(Br)cc2F)c(=O)c2ccc(Cl)cc21`, the call in experiment [1], in [2], in experiment [3], in experiment [4], in experiment [5] and in [19] was inactive. The result in experiment [8], in experiment [14] and in experiment [18] was inactive. The Potency was 38.9 µM (active) in experiment [6]; 21.9 µM (active) and 8.49 µM (active) in experiment [11]. Also, the Potency result in experiment [9], in experiment [10], in experiment [13], in experiment [16] and in [17] was “inactive” in each case.
For the compound `O=C(O)c1ccc(C(=O)O)c(C(=O)O)c1`, the call in experiment [20], in experiment [2], in experiment [4], in [5], in experiment [19] and in experiment [8] was inactive. In addition, the compound was classed as inactive in experiment [14], in experiment [15] and in experiment [18]. Moreover, the Potency result in experiment [6], in [9], in experiment [10], in [11], in experiment [13] and in experiment [16] was “inactive” each time. In addition, the Potency entry in experiment [17] was “inactive”. The max response in [12] is -1.73% (inactive) and 1.6% (inactive).
For the compound `CC(=O)Oc1ccc(C)cc1`, the compound was classed as inactive in experiment [1], in experiment [2], in experiment [3], in experiment [4], in experiment [19] and in experiment [8]. In addition, the result in experiment [14], in [15] and in [18] was inactive. Moreover, the Potency result in [6], in [7], in experiment [9], in experiment [10], in [11] and in [13] was “inactive” in each case. Further, the Potency entry in experiment [16] and in experiment [17] was “inactive” throughout. For the same compound, in experiment [12], the max response is 7.12% (inactive) and 1.96% (inactive).
Regarding `CN/C(=C\[N+](=O)[O-])NCCSCc1csc(CN(C)C)n1`, the result in experiment [20], in experiment [2], in experiment [4], in experiment [8], in experiment [14] and in experiment [15] was inactive. Moreover, the outcome in [18] was inactive. The Potency entry in [6], in experiment [7], in experiment [9], in experiment [10], in experiment [11] and in experiment [13] was “inactive” in each case. The Potency entry in experiment [16] and in [17] was “inactive” each time.
`CCO[Si](CCCN)(OCC)OCC`: the compound was called inactive in [20], in experiment [2], in experiment [3], in experiment [4], in experiment [5] and in experiment [19]. The compound was called inactive in experiment [8], in experiment [14], in experiment [15] and in [18]. Besides, the Potency result in experiment [6], in experiment [9], in experiment [10], in experiment [11], in [13] and in experiment [16] was “inactive” in each case. Moreover, in experiment [17], the Potency entry is “inactive”.

(Values after PubChem BioAssay (Tox21).)
